Data taken from PubChem BioAssay AID743279 (National Center for Advancing Translational Sciences (NCATS), 2014).
In all, about 360,000 compounds went through this assay and about 17,000 (4.7%) were called active. Roughly 5% stayed inconclusive and do not appear here. The sample as a whole holds a higher share of actives than the screen did. A number with no mark means an inactive call. Cut-off read from the data, not from the text of the source: active = activity change below about -50%; inconclusive = mostly about -30% to -49%; inactive = weaker than that.

Experiment: qHTS for Inhibitors of Inflammasome Signaling: IL-1-beta AlphaLISA Primary Screen
Conditions: THP-1 LPS/ATP IL-1B secretion, 16 h; at 57.5 µM, stronger effect = lower value
Excerpt: Inflammasomes are a set of intracellular multi-protein complexes that enable autocatalytic activation of inflammatory caspases and drive the innate immune response to counter harmful agents. […] A qHTS assay, based on AlphaLISA technology, was developed to screen the Molecular Libraries Small Molecule Repository (MLSMR) to look for novel inflammasome inhibitors. The assay detects IL-1B using AlphaLISA anti-IL-1B acceptor and donor beads. A decreased emission signal, indicating reduced IL-1B secretion, is the desired outcome for this assay. NIH Chemical Genomics Center [NCGC] NIH Molecular Libraries Probe Centers Network [MLPCN] MLPCN Grant: MH095513 Assay Provider: Shyam Biswal Ph.D., Johns Hopkins University Immunity. 2012 Jul 27;37(1):85-95. PMID: 22819042 [2] Curr Pharm Des. 2012;18(16):2320-8. PMID: 22390695
Three microliters containing 3000 THP-1 cells were dispensed into the wells of solid, white, tissue culture treated Greiner 1,536-well plates. Library compounds and positive control, Glyburide, were pin-transferred (23 nL) by a Kalypsys pin-tool equipped with a 1,536-pin array, resulting in final compound concentration ranges of 2.5 nM to 57.5 uM. After 1 hr of cell culture incubation (37 °C, 5% CO2), 1 microL of 1 microg/mL lipopolysaccharide (250 ng/mL, final) and 5 mM ATP (1.25 mM, final) were added to stimulate the cells. After 16 hr of cell culture incubation with the compounds, 1.5 uL of anti-IL-1B acceptor beads (6 ug/mL, final) and biotinylated antibody (0.6 nM, final) were added to the plate, followed by a 1 hr incubation at ambient temperature. To detect the secreted IL-1B, 1.5 uL of AlphaLISA SA-Donor beads (24 ug/mL, final) were added, followed by 30 min of incubation in the dark at ambient temperature. The AlphaLISA signal was read by a PerkinElmer EnVision plate reader with an ultrasensitive luminescence detector and 1536 Plate HTS AlphaScreen aperture (excitation of 680nm and emission of 615nm).
% is set by controls: 0 for no effect and ±100 for the full control effect.

| Structure (SMILES) | activity change |
| --- | --- |
| O=[N+]([O-])c1ccc(CN2CC(N3CC=CC3)CS2(=O)=O)cc1 (configuration not stated) | -24.5% |
| COc1ccc(-n2cnc3cc(NCc4ccco4)ccc32)cc1 | -17.9% |
| O=C(CCN1CCCCC1)Nc1ccc(F)c(F)c1 | -0.386% |
| O=C(COC(=O)c1cccc(Cl)c1Cl)NC1CCCCCC1 | 4.38% |
| Cc1nnc(N/N=C/c2ccccn2)[nH]c1=O | 266% |
| O=C(CSCc1ccc([N+](=O)[O-])cc1)Nc1cccc(C(=O)Nc2ccccc2C(=O)O)c1 | 13.4% |
| CCOc1ccc(S(=O)(=O)NCCC(=O)NCC(C)(C)N2CCOCC2)cc1 | 12.3% |
| CNC(=O)C1CN(C(=O)c2cccc(S(=O)(=O)N3CCc4ccccc43)c2)c2ccccc2O1 (configuration not stated) | 31.5% |
| COc1ccc(OC(C)C(=O)Nc2cccnc2)cc1 (configuration not stated) | -0.423% |
| CN(C)C(=O)c1coc2nc3ccccc3nc12 | 25.5% |
| CCN1CCN(C(=O)CN(C)S(=O)(=O)c2ccc(OC)cc2)CC1 | -5.95% |
| O=C1CC(C(=O)O)NC(=S)N1 (configuration not stated) | 3.02% |
| C=CCOc1ccc(/C=N/NC(=O)C(C)Sc2ccccn2)cc1OCC (configuration not stated) | -1.69% |
| Cc1ccc(O)c(CNc2nc3ccccc3[nH]2)c1 | -5.71% |
| O=C(Cc1ccc(Cl)cc1)c1ccccc1 | -14.1% |
| CCCS(=O)(=O)NC(=O)C1(C)CCCN(C(=O)c2cc(C)on2)C1 (configuration not stated) | 19.3% |
| O=C(/C=C/Sc1ncn[nH]1)c1ccc(Cl)cc1 | -118% (active) |
| Cc1csc(NC(=O)C2=COCCO2)n1 | -3.32% |
| C#CCOCCOCCOCCNc1nc(N2CCN(C(=O)Cn3cc(CCO)nn3)CC2)nc(N2CCN(C(=O)[C@H](CCCCN)n3cc(CCCC)nn3)CC2)n1 | 2.45% |

| Structure (SMILES) | activity change |
| --- | --- |
| O=S(=O)(NCC1CCCO1)c1ccc2ccccc2c1 (configuration not stated) | 1.02% |
| NC(N)=Nc1nc(-c2ccccc2)c2cc(Cl)ccc2n1 | -81.6% (active) |
| COc1ccc(C(O)C(O)(C(=O)OC(C)C)c2ccc(C)cc2)cc1 (configuration not stated) | -21% |
| COc1ccc(-c2nn(-c3ccccc3)cc2CN2CCCO2)c(F)c1 | -28.9% |
| CC1(Cc2ccccc2C#N)C(=O)Nc2ccc(-c3ccc4[nH]ccc4c3)cc21 (configuration not stated) | 90.5% |
| C=CCC[C@@H](Cc1ccc(F)cc1)C(=O)O[C@H](CNC(=O)[C@H](CC=C)CC(=O)N(CCO)Cc1ccccc1)c1ccccc1 | -58.8% (active) |
| CN1CN(C)c2ccc([N+](=O)[O-])c3cccc1c23 | -18.1% |
| CCN1CCC2(CC1)N=C(c1ccc(F)cc1)C(=S)N2C(=O)c1ccc(C)cc1 | -115% (active) |
| O=C(N[C@H]1CC[C@H](CC(=O)N2CCCCC2)O[C@@H]1CO)c1cccc(F)c1 | 34.1% |
| COc1ccc(C(=O)N(C)Cc2ccc(OC)c(OC)c2OC)cc1S(=O)(=O)N1CCOCC1 | -8.15% |
| N#Cc1nc(Cc2cccc3ccccc23)oc1NCc1ccc2c(c1)OCO2 | -53.4% (active) |
| COC(=O)Cc1c(-c2[nH]c3ccccc3c2CC(=O)OC)[nH]c2ccccc12 | 0% |
| C/C(=N\Nc1ncc(Cl)cc1Cl)c1ccc(S(=O)(=O)NCc2ccco2)cc1 | -9.03% |
| NC(c1csc(NC(=O)Nc2cccc(C(F)(F)F)c2)n1)C1CCCCC1 (configuration not stated) | -111% (active) |
| O=C(COc1ccc(Br)cc1)OCC(=O)c1ccc[nH]1 | -7.68% |
| Cc1cccc2cc(CN(Cc3nnnn3Cc3ccccc3)C3CCCC3)c(=O)[nH]c12 | -64.3% (active) |
| CCOC(=O)/C(=C\c1ccc([N+](=O)[O-])cc1)C(=O)c1cc(C(C)=O)c(Nc2ccccc2)s1 | -116% (active) |
| CCN(C(=O)CSc1nnc2ccccn12)C1CCS(=O)(=O)C1 (configuration not stated) | -2.9% |
| CCOC(=O)C1=CC[C@@H](c2ccccc2)N(S(=O)(=O)c2ccc(C)cc2)[C@H]1c1cccc(OC)c1 | 2.13% |

| Structure (SMILES) | activity change |
| --- | --- |
| CC(=NC1CCN(Cc2ccccc2)CC1)c1c(O)[nH]c(=O)[nH]c1=O | 4.26% |
| COc1ccc(C(=O)COC(=O)COc2ccc(C)c(C)c2)cc1 | 6.77% |
| CC1(c2cccc(N)c2)OCCO1 | -13.4% |
| COc1ccc(N(C(=O)c2snc(C(N)=O)c2N)C(C(=O)NC2CCCC2)c2ccco2)cc1OC (configuration not stated) | 37% |
| CCOc1ccc(S(=O)(=O)N2CCN(C(=O)c3oc4ccccc4c3C)CC2)cc1 | -12.6% |
| Cc1nc(-c2ccc([N+](=O)[O-])cc2)c(-c2ccccc2)o1 | -1.34% |
| CC(C)C[C@H]1CN([C@@H](Cc2ccccc2)CN2CCC[C@@H]2CN2C(=O)C(=O)NC[C@@H]2Cc2ccc(O)cc2)C(=O)C(=O)N1CCc1ccccc1 | 0% |
| CC(=O)NS(=O)(=O)c1ccc(N/C(N)=N/c2nc(C)cc(C)n2)cc1 | 34.9% |
| CC1CCCC(C)N1C(=O)CN1CCN(c2nc(-c3ccc(F)cc3)cs2)CC1 (configuration not stated) | -52.3% (active) |
| O=Nc1c(O)cc(O)c2ccccc12 | -2.52% |
| CSc1nsc(NC(=O)Nc2ccccc2)n1 | 0% |
| CCC(O)C1CCN(Cc2cn(-c3ccc(OC)cc3)nc2-c2cccc(F)c2)CC1 (configuration not stated) | -60.7% (active) |
| COC(=O)c1ccc(NCc2cc(O)ccc2O)cc1 | -110% (active) |
| COc1ccc([C@H]2N[C@]3(CCCN(Cc4ccco4)C3=O)[C@H]3C(=O)N(C)C(=O)[C@@H]23)cc1 | -4.35% |
| CC1C(C)N(C(=O)CCl)c2ccccc2N1C(=O)CCl (configuration not stated) | -101% (active) |
| Cc1ccc(-c2nc3ccc(Cl)cn3c2Cc2ccccc2)cc1 | -3.47% |
| CCN1CCCC1CNC(=O)c1ccc2c(c1)NC(=O)/C(=C\c1ccccc1F)S2 (configuration not stated) | -14.5% |
| COc1ccc(N)c(C)c1 | -25.8% |
| CCN1CCN(C(=O)C2CCN(S(=O)(=O)c3cc(Cl)ccc3Cl)CC2)CC1 | 24.2% |
